# PubChem BioAssay (NCI)
# This is part of a sample that, as a whole, favours compounds with a hit. Of some 83,000 tested, about 20% had one in any assay.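 In brief: 96-well plates, 48 h treatment, single concentration, percent growth endpoint.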 Unmarked numbers belong to inactive results. Active and inactive are the calls of the source. How the source made its calls: active means growth percent below 10; inactive means the rest.
# Experiments:
# Assay in all cases: NCI-60 one-dose screen, 48 h (100 = growth as untreated, 0 = no growth, -100 = all killed)
# Conditions in all cases: 10 µM unless noted
# SR leukemia = tested on: SR leukemia
# RPMI-8226 leukemia = tested on: RPMI-8226 leukemia
# OVCAR-8 ovarian = tested on: OVCAR-8 ovarian
# OVCAR-5 ovarian = tested on: OVCAR-5 ovarian
# OVCAR-4 ovarian = tested on: OVCAR-4 ovarian
# SK-OV-3 ovarian = tested on: SK-OV-3 ovarian
# IGROV1 ovarian = tested on: IGROV1 ovarian
# OVCAR-3 ovarian = tested on: OVCAR-3 ovarian
# NCI/ADR-RES ovarian = tested on: NCI/ADR-RES ovarian
# T-47D breast = tested on: T-47D breast
# BT-549 breast = tested on: BT-549 breast
# MDA-MB-435 melanoma = tested on: MDA-MB-435 melanoma
# SW-620 colon = tested on: SW-620 colon
# MCF7 breast = tested on: MCF7 breast
# HCT-116 colon = tested on: HCT-116 colon
# HCC-2998 colon = tested on: HCC-2998 colon
# KM12 colon = tested on: KM12 colon
SMILES,growth (SR leukemia),growth (RPMI-8226 leukemia),growth (OVCAR-8 ovarian),growth (OVCAR-5 ovarian),growth (OVCAR-4 ovarian),growth (SK-OV-3 ovarian),growth (IGROV1 ovarian),growth (OVCAR-3 ovarian),growth (NCI/ADR-RES ovarian),growth (T-47D breast),growth (BT-549 breast),growth (MDA-MB-435 melanoma),growth (SW-620 colon),growth (MCF7 breast),growth (HCT-116 colon),growth (HCC-2998 colon),growth (KM12 colon)
CS(=O)(=O)Nc1cccc(-c2ccc3ncnc(Nc4ccc(F)c(Cl)c4)c3c2)c1,-2.28% (active),18.4%,29%,49.1%,37%,-10.8% (active),-3.89% (active),25.9%,39.2%,-21.7% (active),35.4%,38.7%,7.1% (active),15.3%,16.1%,20.2%,21.6%
CC(C)CNCC(O)COc1ccc(C(C)(C)c2ccc(OCC(O)CNCC(C)C)cc2)cc1 (centres undefined),-38.7% (active),-9.88% (active),53.4%,80.8%,81%,86.9%,47.4%,44.5%,86.7%,-31.3% (active),69.4%,7.56% (active),1.07% (active),10.3%,0.347% (active),-24.5% (active),37.1%
Nc1nccc2c1ccn2-c1cccc(NC(=O)c2ccc(N3CCOCC3)c(C(F)(F)F)c2)c1,-13.4% (active),-40.9% (active),0.868% (active),32.6%,78.5%,16.6%,28.1%,-27.2% (active),-2.74% (active),45.7%,-5.74% (active),2.02% (active),25.5%,16%,7.23% (active),23.9%,-14.5% (active)
CN(CCNCc1ccccn1)CCNCc1ccccn1,9.92% (active),18.9%,13.5%,-1.39% (active),-17.3% (active),-23% (active),26.9%,-37.1% (active),4.32% (active),0.513% (active),-2.61% (active),-30.7% (active),4.13% (active),6.52% (active),-25.2% (active),-46.8% (active),-0.112% (active)
COC1=C(OC)C(=O)C=CC1=O,38.1%,91.4%,110%,116%,102%,114%,96.5%,83.6%,109%,99.5%,94.4%,116%,77.8%,94.3%,64.4%,125%,104%
COc1ccccc1S(=O)(=O)Nc1ccc2c3c(cc(-c4cnn(C)c4)nc13)C(=O)N2C,46.1%,-4.77% (active),47.1%,54.1%,51%,14.8%,18.4%,34.1%,35.9%,35.5%,62.6%,35.2%,63.2%,16.5%,28.2%,48.2%,38.2%
O=C(Nc1ccc(-n2cc(-c3ccncc3)c(-c3ccc(O)c(Cl)c3)n2)cc1)Nc1cccc(Cl)c1Cl,74%,12.7%,62%,101%,78.7%,81.7%,77.9%,55.3%,66.7%,42.1%,59%,51.3%,73.7%,42.2%,36.8%,70%,39.1%
O=C(NCCNc1nccc(-c2c(-c3cccc(O)c3)nc3sccn23)n1)c1ccccc1,68%,76.8%,66.6%,90.6%,98%,65.1%,57.4%,92.3%,99.7%,58.6%,61.4%,24%,78.2%,38.1%,42.5%,97.8%,75.9%
COc1ccc(-c2nn(-c3ccc(NC(=O)Nc4ccc(Cl)c(C(F)(F)F)c4)cc3)cc2-c2ccncc2)cc1Cl,-7.31% (active),-33.1% (active),9.53% (active),14.5%,45.1%,23.9%,24.8%,-1.59% (active),9.1% (active),24.7%,0.583% (active),-16.6% (active),3.24% (active),7.96% (active),-7.68% (active),11.3%,0.474% (active)
Nc1n[nH]c2cccc(C#Cc3cccc(NC(=O)c4cccc(C(F)(F)F)c4)c3)c12,27.2%,29.3%,47.2%,31.3%,44.1%,46.3%,-7.33% (active),49.2%,43.2%,25.3%,46.2%,30.1%,46.1%,39.9%,9.05% (active),26.2%,38.5%
CCCCCCCCN(CCCCCCCC)CC(O)c1cc(-c2ccccc2)nc2ccc(OC)cc12 (centres undefined),5.05% (active),1.99% (active),8.91% (active),101%,78.4%,103%,95.8%,66.6%,13.4%,77%,78.8%,60.1%,23.6%,67%,8.32% (active),101%,82.9%
O=C(NCCNc1nccc(-c2c(-c3cccc(O)c3)nc3sccn23)n1)Nc1cc(C(F)(F)F)cc(C(F)(F)F)c1,65.3%,45.7%,52.8%,96.5%,121%,89.3%,65.2%,82.2%,87.8%,72%,87.6%,9.9% (active),73.5%,67.5%,66.3%,65.5%,43.1%
O=C(Nc1ccc(-n2cc(-c3ccncc3)c(-c3ccc(O)c(Cl)c3)n2)cc1)Nc1cc(C(F)(F)F)cc(C(F)(F)F)c1,69.7%,45%,56.4%,75.7%,82.2%,81.7%,56.3%,33.3%,55%,33.2%,20.4%,54.6%,73.9%,55.7%,53.3%,79%,48.7%
O=C(Nc1cccc(-n2ccc3c(NC(=O)c4ccccc4)nccc32)c1)c1cc(N2CCOCC2)cc(C(F)(F)F)c1,-14.2% (active),-42.4% (active),2.86% (active),19.3%,83.1%,5% (active),4.25% (active),-34.8% (active),7.24% (active),66.3%,-13.1% (active),-13.3% (active),14.2%,21.3%,1.44% (active),28.8%,-3.61% (active)
Nc1nccc2c1ccn2-c1ccc(NC(=O)Nc2cccc(C(F)(F)F)c2)cc1,91.5%,67.4%,93.1%,97.9%,108%,104%,95.1%,80.8%,89.3%,85.1%,96.5%,96.6%,103%,86.8%,76.8%,115%,75.1%
COc1ccc(/C=C/C(=O)c2ccc(NC(=O)CSc3nnc(-c4cc(OC)c(OC)c(OC)c4)o3)cc2)cc1,-60.5% (active),-43.7% (active),-14.3% (active),7.48% (active),-49.9% (active),85.2%,-39.2% (active),-93.8% (active),3.13% (active),-44.5% (active),-3.02% (active),-39.2% (active),-61.5% (active),-30.8% (active),-76.4% (active),-72% (active),-91.8% (active)
FC(F)(F)c1cn(CC2CNC2)c2ncnc(Cl)c12,87%,105%,92.2%,112%,110%,108%,105%,103%,102%,102%,125%,109%,104%,103%,108%,99.5%,104%
